# Vaccinia Venus: qHTS for Stage-Specific Inhibitors of Vaccinia Orthopoxvirus: Venus Reporter Primary qHTS | Vaccinia virus Venus reporter expression, fluorescence | Potency, µM (top dose mostly 36.5 µM), for inactives: top-dose activity change, negative = inhibition, most hits filed as inhibitors | 330,000 tested, 0.46% active | AID 720580, 2013; calls by dose curve; tested in A549 cells; note: potency is the fitted concentration of half-maximal effect; nearly all actives have a fitted effect of over 30% in size
# VACV mCherry inh: qHTS for Stage-Specific Inhibitors of Vaccinia Orthopoxvirus: mCherry Reporter Primary qHTS; Potency, µM (top dose mostly 36.5 µM), without a hit: at the top dose activity change, negative = inhibition, usual class: inhibitors; AID 720579, 2013; Vaccinia virus mCherry reporter infection, fluorescence; 310,000 tested, 0.63% active; calls by dose curve; tested in A549 cells; note: potency is the fitted concentration of half-maximal effect; nearly all actives have a fitted effect of over 35% in size
# HCV inhibitor: qHTS Assay for Inhibitors of Hepatitis C Virus (HCV); Huh7.5.1 HCVcc-Cre infection, luciferase reporter, 44 h; Potency, µM (titrated, usually from 41.8 µM), inactives show at the highest dose activity change, negative = inhibition, usual class: inhibitors; 340,000 tested, 3.4% active; active = well fitted inhibition curve with a large enough effect; inconclusive = small, poorly fitted or top-dose-only effect, or another doubt; inactive = no such curve, though single readings can be large or run the other way; note: potency is the fitted concentration of half-maximal effect
#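 Seed cells (1,000/well) for 4 h; treat with compound and infect with HCVcc-Cre, moi about 0.5. Incubate 44 h, then detect luciferase activity.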
# HCMV inh: qHTS Assay for inhibitors of the human cytomegalovirus (HCMV) | activity change, negative = inhibition, % at 57.5 µM | HFF cells, HCMV-luciferase reporter, 72 h; active compounds read low | AID 1259415, 2018 | 410,000 tested, 4.5% active; in the data active = activity change below about -60%; inconclusive = no clear call, values can overlap the other calls; inactive = above about -39%
#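 Screen run at 2 compound doses on HFFs infected with reporter HCMV, MOI 1 PFU/cell. Luciferase activity from cell lysates at 72 h post infection gave inhibition relative to buffer-only and Salinomycin wells.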
# FMDV antiviral: High Throughput Screening for Foot and Mouth Disease Virus Antivirals; FMDV antiviral cell-based qHTS; AID 1159524, 2015; 410,000 tested, 1.2% active; Potency, µM (series often up to 57.9 µM), inactives show top-dose activity change, negative = inhibition, actives largely listed as inhibitors; calls by dose curve; tested in HEK293T cells; note: read-out not given here; potency is the fitted concentration of half-maximal effect; nearly all actives have a fitted effect of over 45% in size
# * = called active by the depositor; i = inactive; ? = inconclusive; / = no result given; ! = not active in a repeat; [ ] = dose if it differs, or a comment. This is a sample that favours compounds with a hit; in the whole collection about 7.3% have one here. % is set by controls: 0 for no effect and ±100 for the full control effect.
SMILES,Vaccinia Venus,VACV mCherry inh,HCV inhibitor,HCMV inh,FMDV antiviral
Cc1ccccc1NCC(=O)Nc1cc(S(=O)(=O)N2CCCCC2)ccc1C,/,/,-29.8%,-16.8,3.2%
CCCNC(=O)N1CCC(c2nc3ccccc3s2)CC1,/,/,?,-75.2*,-7.0%
O=C(/C(=C/c1ccncc1)n1ccnc1)c1ccc(Cl)cc1Cl,/,/,2.1%,?,22.4µM*
CCCCn1c(=N)n(CCOc2ccc(C)cc2)c2ccccc21,?,14.1µM*,7.9%,-37.1,?
COc1ccc(C=CC(=O)c2c(N)n(C)c(=O)n(C)c2=O)cc1,/,/,/,54.4,/
Clc1ccc(COc2ccccc2CNCc2cccnc2)cc1,-6.6%,-11.4%,10µM*,-30.3,?
O=C(CCSc1ccc(F)cc1)NNC(=O)c1ccc([N+](=O)[O-])cc1,/,/,-7.2%,-6.4,-16.0%
FC(F)(F)Oc1ccc(Nc2nc(N3CCOCC3)nc(N3CCOCC3)n2)cc1,-1.2%[7.34 µM],-0.4%[7.34 µM],-24.7%,-33.6,-24.9%
O=C(c1cnccn1)N1CCC2(CCCN(c3cccc(-c4ccccc4)c3)C2)CC1,/,/,/,/,-19.7%
CCOC(=O)[C@]12CCCC=C1N(Cc1ccc(Cl)cc1Cl)C(=O)[C@H](CC(=O)NCc1cccc(C(F)(F)F)c1)C2,-19.3%,-19.8%,/,-13.4,-28.2%
C/C(=N\NC(=O)c1nnn(-c2nonc2N)c1CN1CCCCC1)c1ccccc1O,-3.7%,-18.6%,-6.5%,-36.9,3.4%
CCC(Oc1ccccc1F)C(=O)N1CCC(c2nc3ccccc3s2)CC1 (configuration not stated),-13.7%,-10.9%,/,-27.0,25.1µM*
CCOc1ccc(Br)cc1C(=O)N/N=C/c1c[nH]c2ccccc12,/,/,12.6µM*,13.1,-8.5%
COc1cc(C2C(C(=O)Nc3ccccc3)=C(C)Nc3nnnn32)cc(OC)c1OC (configuration not stated),-9.4%,-16.8%,/,-105.9*,5.6%
CCN1CCN(Cc2ccc(NC(=O)c3cc(NC(=O)c4cc5cccc(OC)c5o4)cc(OC)c3)cc2C(F)(F)F)CC1,12.6µM*!,?,-20.2%,-101.7*!,39.8µM*!
NS(=O)(=O)c1ccc(N/N=C/c2ccccn2)c([N+](=O)[O-])c1,/,/,?,-63.6*,-3.1%
COc1ccc(-c2csc3ncnc(N4CCN(c5ccccc5)CC4)c23)cc1,-17.3%,-19.7%,?,-30.1,17.8µM*
CN(c1cccnc1)c1ccc(NC(=O)Cc2c[nH]c3ccccc23)cc1-c1ccc(C(C)(C)C)cc1,/,/,/,-35.7,/
CCN(CC(=O)Nc1cccc(OC)c1)C(=O)C1CC(=O)N(Cc2ccccc2Cl)C1 (configuration not stated),-24.6%,i,/,29.4,19.4%
CCCc1cc(=O)[nH]c(SCC(=O)Nc2sc3c(c2C#N)CCC(C)C3)n1 (configuration not stated),-23.7%,-4.3%,-1.8%,-61.0*,7.4%
Cc1ccc(C)c(-n2cc(CNCCCn3cccn3)c(-c3ccccc3)n2)c1,-11.0%,-54.5%,?,-65.3*,-16.7%
CCn1c(C)nc2cc(C(=O)N/N=C/c3ccc(O)c(O)c3O)ccc21,0.9%,-11.7%,-14.1%,-7.7,-26.7%
CCN(CC(=O)NC1CCS(=O)(=O)C1)S(=O)(=O)c1ccc(Br)cc1 (configuration not stated),-2.5%,-14.9%,7.8%,-13.6,-4.7%
O=C(COCc1cc(-c2ccc(F)cc2)on1)Nc1cccc(C(F)(F)F)c1,-5.2%,-4.8%,/,6.4,-8.4%
CCOc1ccccc1C1CC(=O)Nc2c1c(=O)n(C)c1ncnn21 (configuration not stated),5.5%,0.1%,/,-8.0,-3.0%
CCOC(=O)C1(CCOc2ccccc2)CCN(C(=O)c2ccc(-n3cccn3)cc2)CC1,-20.5%,?,?,?,22.4µM*
Cc1cc(Nc2cccc(Cl)c2)nc(N2CCOCC2)n1,-26.6%,-21.4%,?,60.4,-17.3%
Cc1nc(SCC(=O)c2c[nH]c3ccccc23)n[nH]1,-14.0%,-15.5%,-0.4%,-68.7*,36.4%
CCOC(=O)[C@]12CCCC=C1N(Cc1ccc(Cl)cc1Cl)C(=O)[C@H](CC(=O)NCc1ccc(OC)c(OC)c1)C2,?,?,/,-70.9*,?
Cc1ccc(C(C)C)c(OCCNCc2ccccc2)c1,/,/,-4.3%,-8.6,?

# Screening results from PubChem.
